# Values without a mark were called inactive. Inconclusive results are not listed. Entries that show only a call come without a potency. Calls of active or inactive are those of the source. Unless noted, calls follow the shape of the dose curve; as a rule, active = well fitted curve in the direction sought with a large enough effect in the repeat runs; inconclusive = weak or mixed curves; inactive = no such curve, though single readings can be large; an effect the other way counts as inactive or inconclusive.
# Tests used:
# [1] = qHTS assay to identify small molecule antagonists of the estrogen receptor alpha (ER-alpha) signaling pathway using the BG1 cell line in the presence of 0.1 nM 17-beta-estradiol - cell viability counter screen (AID 1259241); also: nearly all actives have a fitted effect of over 40% in size
# Method in brief: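 Following 5 days in phenol red-free medium with charcoal-stripped serum, VM7Luc4E2 cells received test compounds alongside 0.1 nM 17beta-estradiol (final) at 37C for 22 hr. Live cells were then quantified via protease-substrate fluorescence.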
# [2] = qHTS assay to identify small molecule antagonists of the androgen receptor (AR) signaling pathway using the MDA cell line in the presence of 0.5 nM R1881 - cell viability counter screen (AID 1259242); also: nearly all actives have a fitted effect of over 45% in size
# Method in brief: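 Concentration-response screen of compounds for toxicity in MDA-kb2 reporter cells: 16 hr at 37C with 0.5 nM R1881, endpoint live-cell protease fluorescence measured in the reporter wells.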
# [3] = qHTS assay to identify small molecule HDAC inhibitors (AID 1259364);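 also: wild-type HCT-116 cells with endogenous class I/II HDAC activity; top concentration of the series differs between compounds; nearly all actives have a fitted effect of over 45% in size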
# Method in brief: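 Screening used wild-type human colon HCT-116 cells incubated overnight, dosed with compounds for 2 hours, and assayed with a homogeneous luminogenic HDAC I/II reagent for 30 minutes at room temperature.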
# [4] = qHTS assay to identify small molecule HDAC inhibitors - cell viability counter screen (AID 1259365); also: series mostly up to about 92 µM; nearly all actives have a fitted effect of over 50% in size
# Method in brief: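 HCT-116 wild-type, overnight attachment; 2hr drug exposure, 37C; CellTiter-Glo luminescent ATP readout after 30min RT.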
# [5] = qHTS assay to identify small molecule agonists of the sonic hedgehog signaling (Shh) pathway - cell viability counter screen (AID 1259366); also: nearly all actives have a fitted effect of over 50% in size
# Method in brief: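 Compounds in DMSO were pin-transferred onto 3T3 Gli1-Luc cells that had settled 4hr; plates then stood 24hr at 37C and 5% CO2. One hour before the end, CellTiter-Fluor was added and fluorescence recorded.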
# [6] = qHTS assay to identify small molecule antagonists of the sonic hedgehog signaling (Shh) pathway - cell viability counter screen (AID 1259367); also: nearly all actives have a fitted effect of over 55% in size
# Method in brief: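 Cytotoxicity was assessed in parallel with Shh reporter activity by measuring live-cell protease fluorescence (CellTiter-Fluor) in NIH/3T3 cells stably carrying Gli1-Luc, treated with compound under conditioned medium stimulation for 23 hr plus 1 hr reagent incubation.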
# [7] = qHTS assay to identify small molecule agonists of the sonic hedgehog signaling (Shh) pathway (AID 1259368; calls by dose curve;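 also: NIH/3T3-derived 3T3Gli1-Luc cells carrying a stable Gli1-driven firefly luciferase reporter; series mostly up to about 92 µM; nearly all actives have a fitted effect of over 15% in size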)
# Method in brief: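 Hedgehog pathway agonism scored by increased firefly luciferase luminescence in 3T3Gli1-Luc cells treated 24 hr at 37 C; detection used a 30 min room-temperature reagent incubation.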
# [8] = qHTS assay to identify small molecule antagonists of the sonic hedgehog signaling (Shh) pathway (AID 1259369; calls by dose curve; also: nearly all actives have a fitted effect of over 45% in size; also: potency is read from the fitted curve at half-maximal effect)
# Method in brief: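 NIH/3T3 stable Gli1-Luc clone, 2,000 cells/well, 4hr settle; cpd + conditioned medium 24hr; Luc reagent 30min RT; luminescence.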
# [9] = qHTS assay to identify small molecule agonists of the androgen receptor (AR) signaling pathway in the presence of an antagonist - cell viability counter screen (AID 1259379);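 also: MDA-kb2 human breast cancer cells carrying an MMTV luciferase reporter; series mostly up to about 92 µM; nearly all actives have a fitted effect of over 25% in size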
# Method in brief: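 MDA-kb2 viability measured by CellTiter-Fluor fluorescence in the same wells as the luciferase signal; nilutamide 3.0uM final; 15-point compound titration; 16 hr at 37C.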
# [10] = target: Thyrotropin receptor (Homo sapiens) (UniProt P16473); experiment: qHTS assay to identify small molecule antagonists of the thyroid stimulating hormone receptor (TSHR) signaling pathway (AID 1259385; calls by dose curve; also: nearly all actives have a fitted effect of over 20% in size)
# Sequence of Thyrotropin receptor (Homo sapiens) (P16473 whole entry, looked up): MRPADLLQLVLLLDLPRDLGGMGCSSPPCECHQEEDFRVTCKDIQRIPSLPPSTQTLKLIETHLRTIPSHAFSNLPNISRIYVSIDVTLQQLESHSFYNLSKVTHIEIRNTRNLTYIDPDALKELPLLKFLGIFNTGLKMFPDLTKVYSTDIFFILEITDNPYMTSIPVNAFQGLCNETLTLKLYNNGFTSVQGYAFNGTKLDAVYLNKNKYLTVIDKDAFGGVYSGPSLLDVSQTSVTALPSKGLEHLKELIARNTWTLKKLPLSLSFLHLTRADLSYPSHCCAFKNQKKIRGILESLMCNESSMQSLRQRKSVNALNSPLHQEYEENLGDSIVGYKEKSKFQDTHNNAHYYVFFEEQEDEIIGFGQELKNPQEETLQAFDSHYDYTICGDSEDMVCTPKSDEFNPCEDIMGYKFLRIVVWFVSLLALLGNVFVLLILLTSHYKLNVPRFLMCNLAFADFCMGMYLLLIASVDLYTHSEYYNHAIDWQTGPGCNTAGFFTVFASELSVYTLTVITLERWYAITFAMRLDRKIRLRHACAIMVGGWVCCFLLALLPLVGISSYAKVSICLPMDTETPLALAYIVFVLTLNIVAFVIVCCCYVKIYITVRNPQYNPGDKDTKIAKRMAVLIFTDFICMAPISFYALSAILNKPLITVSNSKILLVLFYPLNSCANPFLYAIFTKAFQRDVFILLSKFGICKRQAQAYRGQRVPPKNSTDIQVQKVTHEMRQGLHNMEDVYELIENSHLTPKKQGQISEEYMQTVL
# Method in brief: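 TSHR-HEK293 cells were plated and held 18 h at 37C/5% CO2, then given compound plus Ro20-1724 and stimulated with TSH at 1.5 ng/mL final. After 30 min at room temperature, cAMP was detected with cAMP-d2/anti-cAMP-cryptate (1 h) by fluorescence.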
# [11] = qHTS assay to identify small molecule phospholipidosis (PLD) inducers (AID 1259344; active = well fitted curve in the direction sought with a large enough effect; an effect the other way counts as inactive or inconclusive)
# Method in brief: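 Cells (HepG2, 900 per well) attach for 4 h, receive LipidTOX Red and compound together, incubate 24 h at 37 C, are fixed 30 min with paraformaldehyde/Hoechst, then imaged at one site per well.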
# [12] = qHTS assay to identify small molecule agonists of the estrogen receptor beta (ER-beta) signaling pathway - cell viability counter screen (AID 1259380); also: nearly all actives have a fitted effect of over 30% in size
# Method in brief: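 Measured: luminescence from CellTiter-Glo after 30 min at room temperature, added to wells already read for the LiveBLAzer FRET reporter (2 hr substrate); ER-beta-UAS-bla HEK293T cells had 16 hr compound treatment at 37C, 5% CO2.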
# [13] = qHTS assay to identify small molecule antagonists of the estrogen receptor beta (ER-beta) signaling pathway - cell viability counter screen (AID 1259382); also: series mostly up to about 92 µM; nearly all actives have a fitted effect of over 55% in size
# Method in brief: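 Readout: luminescence, CellTiter-Glo, same wells as bla assay. System: ER-beta-UAS-bla GripTite HEK293T, 2% charcoal-stripped FBS. Exposure: compounds plus 1nM 17-beta-estradiol, 16 hr, 37C.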
# [14] = target: Estrogen receptor (Homo sapiens) (UniProt P03372); experiment: qHTS assay to identify small molecule agonists of the estrogen receptor alpha (ER-alpha) signaling pathway in the presence of an antagonist (AID 1259383; calls by dose curve; also: top concentration of the series differs between compounds; nearly all actives have a fitted effect of over 15% in size)
# Sequence of Estrogen receptor (Homo sapiens) (P03372 whole entry, looked up): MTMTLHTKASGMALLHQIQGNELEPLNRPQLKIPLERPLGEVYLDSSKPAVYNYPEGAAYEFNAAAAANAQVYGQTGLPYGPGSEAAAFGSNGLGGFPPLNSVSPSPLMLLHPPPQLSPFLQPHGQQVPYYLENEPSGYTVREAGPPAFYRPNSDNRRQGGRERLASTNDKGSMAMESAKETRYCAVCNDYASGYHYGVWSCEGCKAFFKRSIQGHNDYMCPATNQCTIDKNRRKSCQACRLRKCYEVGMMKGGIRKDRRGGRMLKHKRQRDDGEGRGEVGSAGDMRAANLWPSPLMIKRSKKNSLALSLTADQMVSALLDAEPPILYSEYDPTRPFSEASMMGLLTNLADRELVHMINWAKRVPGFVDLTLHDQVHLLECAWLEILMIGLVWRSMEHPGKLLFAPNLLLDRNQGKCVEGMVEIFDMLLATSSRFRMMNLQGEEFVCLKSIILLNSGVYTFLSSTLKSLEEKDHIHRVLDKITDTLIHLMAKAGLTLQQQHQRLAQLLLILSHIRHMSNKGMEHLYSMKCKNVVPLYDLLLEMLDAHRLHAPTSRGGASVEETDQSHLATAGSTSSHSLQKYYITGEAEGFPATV
# Method in brief: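 Quantitative HTS confirmation: compounds titrated at 15 concentrations onto estrogen-deprived VM7Luc4E2 cells carrying a four-ERE luciferase construct, with ICI-182,780 present at 10.0nM final. Signal is luminescence after 22hr exposure.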
# [15] = qHTS assay to identify small molecule agonists or antagonists of the thyroid stimulating hormone receptor (TSHR) signaling pathway - wild type cell line counter screen (AID 1259384; calls by dose curve)
# Method in brief: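 Wild-type HEK293 cells were plated 18 h at 37 C/5% CO2, pin-dosed with compound plus Ro20-1724 medium, held 30 min at room temperature, then given cAMP-d2 and anti-cAMP-cryptate; fluorescence was read after 1 h. Fifteen concentrations, triplicate.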
# [16] = target: Estrogen receptor beta (Homo sapiens) (UniProt Q92731); experiment: qHTS assay to identify small molecule agonists of the estrogen receptor beta (ER-beta) signaling pathway (AID 1259377; active = well fitted activation curve with a large enough effect in the signal ratio in the repeat runs, not every such curve was filed as active; the % refers to the signal ratio)
# Sequence of Estrogen receptor beta (Homo sapiens) (Q92731 whole entry, looked up): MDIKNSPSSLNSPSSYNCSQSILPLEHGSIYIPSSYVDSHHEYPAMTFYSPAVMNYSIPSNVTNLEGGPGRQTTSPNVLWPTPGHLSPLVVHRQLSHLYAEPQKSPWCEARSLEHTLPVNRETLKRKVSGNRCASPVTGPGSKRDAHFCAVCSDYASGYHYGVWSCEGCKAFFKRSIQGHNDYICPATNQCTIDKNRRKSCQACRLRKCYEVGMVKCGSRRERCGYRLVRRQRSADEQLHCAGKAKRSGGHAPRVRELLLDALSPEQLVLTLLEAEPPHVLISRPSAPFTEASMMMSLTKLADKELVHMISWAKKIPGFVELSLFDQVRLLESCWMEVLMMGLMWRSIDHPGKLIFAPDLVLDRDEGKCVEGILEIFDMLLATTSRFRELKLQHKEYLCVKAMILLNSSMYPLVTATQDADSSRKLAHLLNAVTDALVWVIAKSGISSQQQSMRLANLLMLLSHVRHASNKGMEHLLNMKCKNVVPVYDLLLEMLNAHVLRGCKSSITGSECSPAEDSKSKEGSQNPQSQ
# Method in brief: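 qHTS in ER-beta-UAS-bla HEK293T cells: 6 hr settling, then 16 hr compound at 37C, then LiveBLAzer substrate 2 h at RT before fluorescence reading.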
# [17] = target: Estrogen receptor beta (Homo sapiens) (UniProt Q92731); experiment: qHTS assay to identify small molecule antagonists of the estrogen receptor beta (ER-beta) signaling pathway (AID 1259378; active = well fitted inhibition curve with a large enough effect in the signal ratio in the repeat runs, not every such curve was filed as active; the % refers to the signal ratio)
# Method in brief: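 ER-beta-UAS-bla HEK293T (GripTite) cells in 2% charcoal-stripped FBS medium were preincubated 6 hr at 37C, dosed with compound, then stimulated with 1 nM E2 (final) for 16 hr; beta-lactamase reporter read by B/G FRET fluorescence after 2 hr substrate loading.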
SMILES,Potency [1],Potency [2],Potency [3],outcome [4],Potency [5],Potency [6],outcome [7],Potency [8],Potency [9],Potency [10],Potency [11],Potency [12],Potency [13],Potency [14],Potency [15],Potency [16],Potency [17]
Nc1nc(CC(=O)O)cs1,inactive,inactive,inactive,inactive,inactive,inactive,inactive,inactive,inactive,inactive,,,,,,,
CCOC(=S)SSC(=S)OCC,inactive,inactive,,inactive,inactive,inactive,inactive,inactive,,inactive,inactive,inactive,inactive,inactive,inactive,,
CCCC(=O)OCC,inactive,inactive,inactive,inactive,inactive,inactive,inactive,68.6 µM (active),inactive,inactive,,,inactive,inactive,inactive,inactive,inactive
CC(C)c1cccc(C(C)C)c1NC(=O)NS(=O)(=O)c1cc(C(C)(C)O)co1,inactive,inactive,inactive,inactive,inactive,inactive,inactive,inactive,inactive,inactive,,inactive,inactive,,inactive,inactive,inactive
Cc1ccc(C(=O)C(C)CN2CCCCC2)cc1 (configuration not stated),inactive,inactive,,inactive,inactive,inactive,inactive,inactive,,inactive,inactive,inactive,inactive,inactive,,inactive,inactive

# Source: PubChem BioAssay (Tox21)
